# Experiments:
# [1] = target: High affinity nerve growth factor receptor (Homo sapiens) (UniProt P04629); conditions: at 1 µM;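 further: each value is the mean percent inhibition of TRKA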
# [2] = target: BDNF/NT-3 growth factors receptor (Homo sapiens) (UniProt Q16620); conditions: at 0.1 µM
# [3] = target: BDNF/NT-3 growth factors receptor (Homo sapiens) (UniProt Q16620); conditions: at 1 µM
# [4] = target: NT-3 growth factor receptor (Homo sapiens) (UniProt Q16288); conditions: at 0.1 µM
# [5] = target: NT-3 growth factor receptor (Homo sapiens) (UniProt Q16288); conditions: at 1 µM
# [6] = target: T1, Tyrosine-protein kinase TXK (Homo sapiens) (UniProt P42681); conditions: at 0.1 µM
# T1 sequence (whole entry): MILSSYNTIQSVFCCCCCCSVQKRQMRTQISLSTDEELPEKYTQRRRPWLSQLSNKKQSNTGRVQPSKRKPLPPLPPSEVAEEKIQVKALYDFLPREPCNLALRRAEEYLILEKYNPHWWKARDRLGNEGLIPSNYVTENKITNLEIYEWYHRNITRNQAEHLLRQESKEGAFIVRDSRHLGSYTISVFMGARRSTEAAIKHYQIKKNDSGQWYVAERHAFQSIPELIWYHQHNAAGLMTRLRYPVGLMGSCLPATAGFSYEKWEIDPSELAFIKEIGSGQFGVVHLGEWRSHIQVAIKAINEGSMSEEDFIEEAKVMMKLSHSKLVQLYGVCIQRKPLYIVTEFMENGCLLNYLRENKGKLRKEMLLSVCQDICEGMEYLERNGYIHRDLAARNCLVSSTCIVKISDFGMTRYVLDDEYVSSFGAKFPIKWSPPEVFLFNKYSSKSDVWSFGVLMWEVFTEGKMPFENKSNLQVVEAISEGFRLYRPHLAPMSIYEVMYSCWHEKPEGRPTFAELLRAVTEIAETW
# [7] = target: T1, Tyrosine-protein kinase TXK (Homo sapiens); conditions: at 1 µM
# [8] = target: Non-receptor tyrosine-protein kinase TYK2 (Homo sapiens) (UniProt P29597); conditions: at 0.1 µM;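 further: each value is a mean of the inhibition readings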
# Non-receptor tyrosine-protein kinase TYK2 (Homo sapiens), sequence (P29597 whole entry): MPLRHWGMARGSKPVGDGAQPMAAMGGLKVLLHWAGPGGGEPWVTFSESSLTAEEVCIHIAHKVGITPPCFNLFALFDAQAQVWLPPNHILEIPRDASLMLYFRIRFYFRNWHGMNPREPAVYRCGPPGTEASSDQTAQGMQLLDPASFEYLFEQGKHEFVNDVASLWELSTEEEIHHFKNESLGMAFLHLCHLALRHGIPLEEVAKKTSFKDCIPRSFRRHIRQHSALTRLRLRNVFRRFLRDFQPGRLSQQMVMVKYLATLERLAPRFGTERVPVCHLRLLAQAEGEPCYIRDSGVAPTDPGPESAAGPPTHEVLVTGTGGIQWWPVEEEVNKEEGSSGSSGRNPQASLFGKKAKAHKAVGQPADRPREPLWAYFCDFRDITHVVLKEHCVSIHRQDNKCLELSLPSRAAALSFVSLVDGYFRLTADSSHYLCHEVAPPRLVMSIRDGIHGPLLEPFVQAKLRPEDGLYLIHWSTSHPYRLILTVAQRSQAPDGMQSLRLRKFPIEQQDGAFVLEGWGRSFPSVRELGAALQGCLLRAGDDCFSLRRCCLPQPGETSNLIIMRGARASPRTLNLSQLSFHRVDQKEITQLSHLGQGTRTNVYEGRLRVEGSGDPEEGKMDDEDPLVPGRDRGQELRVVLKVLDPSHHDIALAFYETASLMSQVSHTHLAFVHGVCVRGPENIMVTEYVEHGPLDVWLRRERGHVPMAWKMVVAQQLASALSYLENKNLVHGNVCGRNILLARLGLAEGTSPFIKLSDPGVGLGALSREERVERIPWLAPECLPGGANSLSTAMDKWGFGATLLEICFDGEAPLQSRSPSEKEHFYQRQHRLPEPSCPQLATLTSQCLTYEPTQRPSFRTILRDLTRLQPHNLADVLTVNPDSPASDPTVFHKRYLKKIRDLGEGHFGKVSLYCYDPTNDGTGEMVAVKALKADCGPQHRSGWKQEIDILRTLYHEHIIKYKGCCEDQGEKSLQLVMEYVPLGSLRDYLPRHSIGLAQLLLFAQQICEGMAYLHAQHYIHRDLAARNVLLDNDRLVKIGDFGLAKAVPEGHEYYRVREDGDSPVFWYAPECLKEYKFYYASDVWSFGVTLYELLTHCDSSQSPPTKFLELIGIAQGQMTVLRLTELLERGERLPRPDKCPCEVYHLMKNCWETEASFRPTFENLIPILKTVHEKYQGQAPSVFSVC
# [9] = target: T2, Dual specificity protein kinase TTK (Homo sapiens) (UniProt P33981); conditions: at 1 µM;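 further: reported figures are mean TTK inhibition at 1 µM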
# T2 sequence (whole entry): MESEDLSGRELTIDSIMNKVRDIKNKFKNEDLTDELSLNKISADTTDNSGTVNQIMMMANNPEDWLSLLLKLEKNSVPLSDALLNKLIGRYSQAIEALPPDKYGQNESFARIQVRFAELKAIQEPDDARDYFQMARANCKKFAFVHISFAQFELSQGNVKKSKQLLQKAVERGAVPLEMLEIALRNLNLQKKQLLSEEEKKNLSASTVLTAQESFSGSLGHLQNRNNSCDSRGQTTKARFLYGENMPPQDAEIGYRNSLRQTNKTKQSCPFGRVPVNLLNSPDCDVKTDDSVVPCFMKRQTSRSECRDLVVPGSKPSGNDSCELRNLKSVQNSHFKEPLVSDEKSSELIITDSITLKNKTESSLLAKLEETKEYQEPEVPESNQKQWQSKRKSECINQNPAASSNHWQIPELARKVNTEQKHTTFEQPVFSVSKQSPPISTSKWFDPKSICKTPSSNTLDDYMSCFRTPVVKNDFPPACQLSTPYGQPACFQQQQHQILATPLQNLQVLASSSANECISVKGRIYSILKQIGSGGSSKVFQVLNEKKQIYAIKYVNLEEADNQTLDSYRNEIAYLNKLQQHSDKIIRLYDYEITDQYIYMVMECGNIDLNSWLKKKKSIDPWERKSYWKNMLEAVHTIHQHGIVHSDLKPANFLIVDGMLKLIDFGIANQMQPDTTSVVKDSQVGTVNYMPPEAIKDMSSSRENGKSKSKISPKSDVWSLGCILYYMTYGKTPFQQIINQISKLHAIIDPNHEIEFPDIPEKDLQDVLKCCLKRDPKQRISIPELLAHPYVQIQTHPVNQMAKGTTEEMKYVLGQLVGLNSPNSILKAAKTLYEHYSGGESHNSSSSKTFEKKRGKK
# [10] = target: T3, Aurora kinase A (Homo sapiens) (UniProt O14965); conditions: at 0.1 µM
# T3 sequence (whole entry): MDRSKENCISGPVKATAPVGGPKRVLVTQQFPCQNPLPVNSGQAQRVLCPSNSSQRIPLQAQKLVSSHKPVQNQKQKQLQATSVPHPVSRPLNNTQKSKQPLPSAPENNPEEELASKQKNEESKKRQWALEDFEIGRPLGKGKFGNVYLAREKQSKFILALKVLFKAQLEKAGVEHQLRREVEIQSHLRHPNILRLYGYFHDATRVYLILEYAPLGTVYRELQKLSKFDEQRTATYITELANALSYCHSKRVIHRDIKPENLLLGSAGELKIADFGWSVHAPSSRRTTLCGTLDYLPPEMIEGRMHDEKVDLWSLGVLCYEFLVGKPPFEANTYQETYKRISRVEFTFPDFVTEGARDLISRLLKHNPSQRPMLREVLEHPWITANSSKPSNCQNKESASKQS
# [11] = target: T3, Aurora kinase A (Homo sapiens); conditions: at 1 µM
# [12] = target: Aurora kinase B (Homo sapiens) (UniProt Q96GD4); conditions: at 0.1 µM
# Aurora kinase B (Homo sapiens), sequence (Q96GD4 whole entry): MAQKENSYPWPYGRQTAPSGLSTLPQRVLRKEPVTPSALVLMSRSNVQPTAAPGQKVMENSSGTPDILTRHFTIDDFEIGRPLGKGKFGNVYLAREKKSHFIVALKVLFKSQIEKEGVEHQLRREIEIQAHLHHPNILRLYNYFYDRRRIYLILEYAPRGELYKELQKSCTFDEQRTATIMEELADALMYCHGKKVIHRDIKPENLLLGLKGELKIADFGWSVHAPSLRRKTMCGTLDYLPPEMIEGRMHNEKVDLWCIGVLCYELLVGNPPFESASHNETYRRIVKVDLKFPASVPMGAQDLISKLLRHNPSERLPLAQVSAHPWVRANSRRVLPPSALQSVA
# [13] = target: Aurora kinase B (Homo sapiens) (UniProt Q96GD4); conditions: at 1 µM
# [14] = target: T4, Aurora kinase C (Homo sapiens) (UniProt Q9UQB9); conditions: at 0.1 µM
# T4 sequence (whole entry): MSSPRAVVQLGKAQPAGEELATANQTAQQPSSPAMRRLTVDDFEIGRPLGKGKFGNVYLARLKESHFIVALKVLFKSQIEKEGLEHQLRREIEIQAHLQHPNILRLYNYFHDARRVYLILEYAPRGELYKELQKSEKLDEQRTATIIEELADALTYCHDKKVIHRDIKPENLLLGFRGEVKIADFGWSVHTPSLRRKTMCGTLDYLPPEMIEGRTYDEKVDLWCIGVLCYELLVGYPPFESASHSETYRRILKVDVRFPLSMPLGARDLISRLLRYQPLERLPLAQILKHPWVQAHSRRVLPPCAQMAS
# [15] = target: T4, Aurora kinase C (Homo sapiens); conditions: at 1 µM
# [16] = target: Serine/threonine-protein kinase 10 (Homo sapiens) (UniProt O94804); conditions: at 0.1 µM
# [17] = target: Serine/threonine-protein kinase 10 (Homo sapiens) (UniProt O94804); conditions: at 1 µM
# [18] = target: T5, Mitogen-activated protein kinase kinase kinase kinase 2 (Homo sapiens) (UniProt Q12851); conditions: at 0.1 µM
# T5 sequence (whole entry): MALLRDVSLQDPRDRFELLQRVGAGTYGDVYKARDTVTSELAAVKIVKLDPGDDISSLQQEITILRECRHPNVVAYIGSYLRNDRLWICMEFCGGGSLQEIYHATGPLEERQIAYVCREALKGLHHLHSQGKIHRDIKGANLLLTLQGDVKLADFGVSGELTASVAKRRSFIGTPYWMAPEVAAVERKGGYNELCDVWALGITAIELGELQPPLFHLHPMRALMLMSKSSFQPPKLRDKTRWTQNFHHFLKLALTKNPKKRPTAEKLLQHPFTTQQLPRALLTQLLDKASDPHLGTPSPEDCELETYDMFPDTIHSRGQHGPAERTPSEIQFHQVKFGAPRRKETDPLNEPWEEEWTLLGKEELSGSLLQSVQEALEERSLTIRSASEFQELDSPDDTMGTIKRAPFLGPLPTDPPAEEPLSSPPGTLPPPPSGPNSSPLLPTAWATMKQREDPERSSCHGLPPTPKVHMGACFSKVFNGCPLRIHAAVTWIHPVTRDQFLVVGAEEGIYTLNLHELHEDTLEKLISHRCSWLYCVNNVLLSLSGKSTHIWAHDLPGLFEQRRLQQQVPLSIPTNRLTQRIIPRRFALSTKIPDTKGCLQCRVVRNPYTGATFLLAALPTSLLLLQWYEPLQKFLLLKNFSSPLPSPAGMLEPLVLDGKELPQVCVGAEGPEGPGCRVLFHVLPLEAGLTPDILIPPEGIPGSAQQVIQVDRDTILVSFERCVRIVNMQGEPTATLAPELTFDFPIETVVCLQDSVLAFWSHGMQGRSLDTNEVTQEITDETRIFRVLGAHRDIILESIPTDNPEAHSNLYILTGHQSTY
# [19] = target: T5, Mitogen-activated protein kinase kinase kinase kinase 2 (Homo sapiens); conditions: at 1 µM
# [20] = target: Mitogen-activated protein kinase kinase kinase kinase 4 (Homo sapiens) (UniProt O95819); conditions: at 0.1 µM
# Mitogen-activated protein kinase kinase kinase kinase 4 (Homo sapiens), sequence (O95819 2-1239 limits assumed): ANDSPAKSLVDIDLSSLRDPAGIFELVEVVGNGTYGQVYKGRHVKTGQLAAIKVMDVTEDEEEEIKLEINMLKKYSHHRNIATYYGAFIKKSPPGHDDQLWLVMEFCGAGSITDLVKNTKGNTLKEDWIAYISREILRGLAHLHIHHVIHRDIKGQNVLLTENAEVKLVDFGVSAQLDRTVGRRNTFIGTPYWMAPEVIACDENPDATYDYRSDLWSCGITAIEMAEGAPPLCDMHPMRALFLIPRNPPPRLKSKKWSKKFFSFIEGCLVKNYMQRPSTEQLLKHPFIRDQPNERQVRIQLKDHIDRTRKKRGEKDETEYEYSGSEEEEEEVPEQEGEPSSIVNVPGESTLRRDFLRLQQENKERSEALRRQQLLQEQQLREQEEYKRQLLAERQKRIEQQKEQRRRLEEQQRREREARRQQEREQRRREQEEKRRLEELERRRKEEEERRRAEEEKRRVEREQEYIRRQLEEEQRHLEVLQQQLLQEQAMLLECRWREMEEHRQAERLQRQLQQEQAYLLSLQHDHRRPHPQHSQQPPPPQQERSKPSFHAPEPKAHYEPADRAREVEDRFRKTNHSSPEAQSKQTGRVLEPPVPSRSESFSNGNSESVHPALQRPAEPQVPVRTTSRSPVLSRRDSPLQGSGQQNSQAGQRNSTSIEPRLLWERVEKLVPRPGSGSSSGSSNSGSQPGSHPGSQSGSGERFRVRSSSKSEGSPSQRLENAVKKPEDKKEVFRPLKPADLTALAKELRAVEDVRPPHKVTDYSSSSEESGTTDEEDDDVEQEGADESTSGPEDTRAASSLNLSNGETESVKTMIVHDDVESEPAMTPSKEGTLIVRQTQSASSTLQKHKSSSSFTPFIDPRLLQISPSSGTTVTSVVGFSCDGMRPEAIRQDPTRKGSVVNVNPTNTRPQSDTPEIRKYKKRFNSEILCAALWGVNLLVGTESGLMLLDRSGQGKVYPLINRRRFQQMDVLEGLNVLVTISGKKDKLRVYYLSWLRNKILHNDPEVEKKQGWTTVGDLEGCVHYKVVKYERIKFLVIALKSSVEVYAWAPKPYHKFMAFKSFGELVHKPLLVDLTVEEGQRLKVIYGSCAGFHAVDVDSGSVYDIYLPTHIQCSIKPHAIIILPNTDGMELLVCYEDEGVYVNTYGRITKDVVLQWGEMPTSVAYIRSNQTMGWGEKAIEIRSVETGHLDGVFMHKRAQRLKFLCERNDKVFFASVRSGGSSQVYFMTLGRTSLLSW
# High affinity nerve growth factor receptor (Homo sapiens), sequence (P04629 33-796 limits assumed): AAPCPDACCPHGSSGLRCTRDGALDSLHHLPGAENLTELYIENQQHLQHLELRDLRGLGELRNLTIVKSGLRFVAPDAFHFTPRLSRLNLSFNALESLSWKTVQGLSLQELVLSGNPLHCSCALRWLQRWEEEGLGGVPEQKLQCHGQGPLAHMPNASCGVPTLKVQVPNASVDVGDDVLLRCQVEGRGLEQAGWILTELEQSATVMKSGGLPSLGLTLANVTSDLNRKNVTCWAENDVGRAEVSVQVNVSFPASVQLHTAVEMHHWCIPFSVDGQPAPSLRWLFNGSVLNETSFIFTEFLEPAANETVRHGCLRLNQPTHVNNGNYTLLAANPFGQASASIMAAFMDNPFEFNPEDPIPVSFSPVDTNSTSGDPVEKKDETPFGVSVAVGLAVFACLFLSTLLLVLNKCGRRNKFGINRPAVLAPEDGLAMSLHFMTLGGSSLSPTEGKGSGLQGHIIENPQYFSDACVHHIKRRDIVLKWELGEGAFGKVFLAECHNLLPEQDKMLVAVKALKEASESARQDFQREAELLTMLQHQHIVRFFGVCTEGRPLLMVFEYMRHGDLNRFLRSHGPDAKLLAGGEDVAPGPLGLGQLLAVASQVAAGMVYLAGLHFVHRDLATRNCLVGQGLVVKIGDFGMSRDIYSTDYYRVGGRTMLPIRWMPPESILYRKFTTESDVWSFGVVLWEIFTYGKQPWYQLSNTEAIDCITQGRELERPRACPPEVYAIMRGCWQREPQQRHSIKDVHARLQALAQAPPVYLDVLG
# NT-3 growth factor receptor (Homo sapiens), sequence (Q16288 32-839 limits assumed): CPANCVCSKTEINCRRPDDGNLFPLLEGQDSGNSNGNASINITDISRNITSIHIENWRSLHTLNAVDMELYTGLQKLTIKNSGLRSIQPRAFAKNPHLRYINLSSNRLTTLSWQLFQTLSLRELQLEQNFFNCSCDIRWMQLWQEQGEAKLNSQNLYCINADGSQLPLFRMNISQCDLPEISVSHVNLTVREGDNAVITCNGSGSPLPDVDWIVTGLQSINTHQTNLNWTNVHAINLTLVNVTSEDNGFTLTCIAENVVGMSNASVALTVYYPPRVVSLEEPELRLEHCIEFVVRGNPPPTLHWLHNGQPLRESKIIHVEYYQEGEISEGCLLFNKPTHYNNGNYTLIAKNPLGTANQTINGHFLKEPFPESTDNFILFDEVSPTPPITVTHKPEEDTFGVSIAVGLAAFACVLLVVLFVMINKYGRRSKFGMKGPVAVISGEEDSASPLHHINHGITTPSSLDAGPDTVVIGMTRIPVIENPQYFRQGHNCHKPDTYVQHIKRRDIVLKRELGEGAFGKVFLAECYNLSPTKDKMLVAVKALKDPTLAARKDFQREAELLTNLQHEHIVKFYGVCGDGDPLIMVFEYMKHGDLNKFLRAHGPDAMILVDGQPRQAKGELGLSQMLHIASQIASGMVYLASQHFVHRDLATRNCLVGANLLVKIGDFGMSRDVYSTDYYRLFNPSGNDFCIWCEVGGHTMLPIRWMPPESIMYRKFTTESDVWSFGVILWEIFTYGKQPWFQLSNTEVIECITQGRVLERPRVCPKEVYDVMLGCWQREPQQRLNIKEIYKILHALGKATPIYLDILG
Compound,inhibition [1],inhibition [2],inhibition [3],inhibition [4],inhibition [5],inhibition [6],inhibition [7],inhibition [8],inhibition [9],inhibition [10],inhibition [11],inhibition [12],inhibition [13],inhibition [14],inhibition [15],inhibition [16],inhibition [17],inhibition [18],inhibition [19],inhibition [20]
COc1ccc2ncn(-c3cc(O[C@H](C)c4ccccc4Cl)c(C(N)=O)s3)c2c1,4.03%,3.84%,9.91%,4.36%,11%,-5.63%,-1.33%,-5.25%,9.02%,-1.27%,0.29%,-0.75%,1.24%,-3.77%,1.77%,20.3%,59.1%,1.91%,11%,4.38%
CN1CCN(CCCNc2nc3ccc(Oc4ccc(NC(=O)Nc5cc(C(F)(F)F)ccc5F)cc4)cc3[nH]2)CC1,34%,1.65%,10.6%,4.05%,17.4%,1%,5.01%,-2.82%,20.8%,-1.66%,-0.34%,-0.75%,4.51%,-5.06%,23.7%,15.9%,53%,3.12%,8.26%,2.15%
N#Cc1ccc(Oc2nccc(-c3c(-c4ccc(F)cc4)ncn3C3CCNCC3)n2)cc1,0.26%,2.91%,4.54%,2.17%,3.17%,-0.35%,1.69%,-3.12%,8.89%,3.21%,4.78%,3.58%,5.49%,0.14%,3.86%,6.19%,8.89%,0.91%,4.07%,3.8%
CN(C)CCCNc1nccc(-c2c(-c3ccc(F)cc3)nn3cc(C(F)(F)F)ccc23)n1,2.77%,4.65%,0.51%,2.89%,2.21%,-0.89%,0.21%,-7.47%,8.76%,-2.9%,6.4%,0.91%,6.92%,-1.31%,-0.03%,2.34%,7.46%,4.09%,7.36%,5.21%
NC(=O)c1cc(-c2ccncc2)cc(-c2ccccc2)c1N,1.84%,2.94%,3.86%,3.19%,4.68%,45%,76.1%,-3.77%,10.8%,2.73%,6.63%,3.91%,4.94%,1.71%,5.08%,6.67%,9.99%,0.27%,0.97%,11.9%
